# From PubChem
# Cruzain noTriton – cruzain (T. cruzi) inhibition without detergent. Potency, µM, without a hit: max response, negative = inhibition, usual class: inhibitors. P25779. hit rate 2.3% among 200,000. purified cruzain, Z-FR-AMC fluorescence, no detergent;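 further: plate controls were enzyme without inhibitor for no effect and buffer without enzyme for full effect; nearly all actives have a fitted effect of over 40% in size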
# Target sequence (P25779 123-467 limits assumed): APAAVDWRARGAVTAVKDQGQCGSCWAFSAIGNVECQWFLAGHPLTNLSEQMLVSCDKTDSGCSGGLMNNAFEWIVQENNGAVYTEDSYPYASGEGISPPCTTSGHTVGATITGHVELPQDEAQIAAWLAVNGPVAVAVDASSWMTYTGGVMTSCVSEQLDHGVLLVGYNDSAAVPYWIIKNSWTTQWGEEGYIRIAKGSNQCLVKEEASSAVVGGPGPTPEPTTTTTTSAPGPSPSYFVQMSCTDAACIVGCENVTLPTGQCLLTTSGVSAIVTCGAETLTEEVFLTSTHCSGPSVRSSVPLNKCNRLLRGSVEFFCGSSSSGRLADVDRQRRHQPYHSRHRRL
#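 Purified cruzain at 1.5 nM, pre-incubated 15 min with compound at room temperature in 100 mM sodium acetate pH 5.5, 5 mM DTT, 0.00005% Triton X-100. Reaction started with 2 uM Z-FR-AMC; AMC fluorescence increase over 60 s gives rate.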
# Cruzain Triton – inhibitors of Trypanosoma cruzi cruzain with detergent; P25779; purified cruzain, Z-FR-AMC fluorescence, 0.01% Triton; Potency, µM, inactives show max response, negative = inhibition, actives largely listed as inhibitors; hit rate 0.43% among 200,000; AID 1478;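 further: plate controls were neutral wells for no effect and buffer without enzyme for full effect; nearly all actives have a fitted effect of over 40% in size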
#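 15 min RT preincubation of 1.5 nM cruzain with compound, then 2 uM Z-FR-AMC added; kinetic AMC fluorescence, 60 s delta. Triton X-100 0.01%, pH 5.5.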
# * marks the source's active call; other numbers are inactive results; ? = inconclusive; ! = repeats disagree. An excerpt weighted towards active compounds, which were near 2.6% of everything screened. The call rests on the fitted dose curve; in most records, active means well fitted curve in the direction sought with a large enough effect; inconclusive means small, poorly fitted or top-dose-only effect, or another doubt; inactive means no such curve, though single readings can be large; an effect the other way counts as inactive or inconclusive. Potency means the concentration at half of the fitted maximal effect.
SMILES,Cruzain noTriton,Cruzain Triton
O=C(CNC(=O)/C(=C\c1ccc(F)cc1)NC(=O)c1ccccc1)OCc1ccccc1,?,18µM*
COc1ccc(-c2nn(-c3ccccc3)cc2/C=N/NC(=O)c2cccc(S(=O)(=O)Nc3ccccc3Cl)c2)cc1,7.9µM*,-6%
Cc1cc(C)c2oc(-c3ccc(C)c(NC(=S)NC(=O)c4cccs4)c3)nc2c1,7.9µM*,6%
COc1ccc(NC(=O)c2c(Nc3ccccc3)sc(C(=O)c3ccc(F)cc3)c2N)cc1,10µM*,-8%
CCOC(=O)c1c(NC(=O)C2C3C=CC(CC3)C2C(=O)O)sc(C)c1C (stereo unspecified),-5%,-6%
Cc1ccc(-c2nc3ccccc3[nH]2)cc1NC(=O)COc1ccc(Cl)cc1Cl,16%,-1%
COc1ccccc1-c1nnc(C2CCN(S(=O)(=O)c3ccccc3)CC2)o1,-9%,1%
COc1ccc(-c2cc(C(F)(F)F)n3nc(C)c(-c4ccccc4)c3n2)cc1OC,8%,0%
O=C(Nc1nc2c(ccc3ccccc32)s1)c1ccco1,-20%,-12%
O=[N+]([O-])c1cc(S(=O)(=O)C(F)(F)F)ccc1Sc1nc2ccccc2s1,25µM*,-7%
O=C(Nc1ncc(Cc2cccc(C(F)(F)F)c2)s1)c1ccc(-c2cccc([N+](=O)[O-])c2)o1,10µM*,-4%
Cc1ccc2onc(CC(=O)N3CCN(c4ccccc4F)CC3)c2c1,?,-7%
CCc1ccc(NC(=O)Cn2c(=O)n(-c3cc(C)cc(C)c3)c(=O)c3oc4ccccc4c32)cc1,-5%,0%
COC(=O)C(C(=O)OC)C(Cc1cc(F)cc(F)c1F)NC=O (stereo unspecified),-8%,6%
CCOc1ccccc1OCC(=O)Nc1ccc(Cl)cc1Cl,6%,3%
Cc1ccc(Cl)cc1N1CCN(C(c2ccc(C#N)cc2)c2nnnn2C2CCCC2)CC1 (stereo unspecified),20µM*,2%
O=C(Nc1ccccc1N1CCN(C(=O)c2ccc(Cl)cc2)CC1)c1cc(Br)ccc1Cl,7.9µM*,4%
O=C(Nc1nc(-c2ccccc2)cs1)C1CCCN(S(=O)(=O)c2cccc([N+](=O)[O-])c2)C1 (stereo unspecified),7.9µM*,-4%
CCN(c1ncnc2c1cnn2-c1cc(Cl)ccc1C)C1CCCCC1,-1%,1%
CCOCCCn1c(SCC(=O)Nc2ccc(F)cc2)nc2c(sc3ccccc32)c1=O,6%,2%
CCOC(=O)CC(=O)CSc1nc(N)c(C#N)c(-c2ccc(Cl)cc2)c1C#N,32µM*,-2%
CCCc1cc(=O)[nH]c(SCC(=O)c2cc(C)n(CCOC)c2C)n1,6%,1%
CCOc1ccc(NC(=O)/C(C#N)=C/c2ccc(N3CCCC3)c(C)c2)cc1,10µM*,-7%
Cc1ccc2oc(-c3cc(NC(=O)c4ccco4)ccc3Cl)nc2c1,0%,-11%
Clc1ccc(Oc2ncnc3oc(-c4ccccc4)cc23)cc1,20µM*,-1%
SMILES,Cruzain noTriton,Cruzain Triton
Nc1c(C(=O)NCC2CCCO2)sc2nc3c(c(-c4ccco4)c12)CC/C3=C\c1ccco1 (stereo unspecified),-4%,28µM*
Cc1cc(N)ccc1N1CCCC1,16µM*,?
Nc1c(-c2nc(-c3ccc(Cl)cc3)cs2)c2ccccn2c1C(=O)c1ccc2c(c1)OCO2,-9%,-1%
COC(=O)c1ccc(NC(=O)CC2C(=O)N(c3ccc(Cl)cc3)C(=O)N2Cc2ccco2)cc1 (stereo unspecified),?,-10%
N#CC1=C(N)Oc2c(ccc3ccccc23)C1c1ccsc1 (stereo unspecified),-21%,-12%
CCOc1ccc(CCNC(=O)CCc2c(C)nc3c(c(C)nn3-c3ccccc3)c2C)cc1OCC,?,3%
O=C(CC1N=C2c3ccccc3N=C(SCc3ccccc3F)N2C1=O)NCc1ccc2c(c1)OCO2 (stereo unspecified),-17%,-3%
COCCNc1oc(-c2ccc(F)cc2)nc1C#N,1%,-2%
Cc1ccc2c(CNCCc3ccco3)c(C(=O)O)n(Cc3ccc(F)cc3)c2c1,?,-5%
O=C(Nc1nnc(CSCc2ccccc2F)s1)c1cccc([N+](=O)[O-])c1,?,-7%
Cc1ccc(CNC(=O)Cn2nc(C)n3cccc3c2=O)cc1,-1%,-4%
COC(=O)COc1cccc(-n2cnnn2)c1,8%,1%
CCn1c(=O)sc2cc(NS(=O)(=O)c3ccc(F)c(C)c3)ccc21,-4%,-8%
CCC(C)(C)C(=O)Nc1ncc(S(=O)(=O)c2ccc([N+](=O)[O-])cc2)s1,-10%,-12%
COc1cc(NC(=O)CCc2nc3cccnc3n2Cc2cccs2)cc(OC)c1OC,24%,-4%
S=C(Nc1ccc(OCc2ccccc2)cc1)Nc1cccc(Cl)c1Cl,?,-5%
